The structures appear in SMILES notation. Unmarked numbers belong to inactive results. How the calls were made is not given here.

The values that follow come from PubChem BioAssay.

Sequence of Pantothenate synthetase (Mycobacterium tuberculosis (strain ATCC 25618 / H37Rv)) (P9WIL5 whole entry, looked up): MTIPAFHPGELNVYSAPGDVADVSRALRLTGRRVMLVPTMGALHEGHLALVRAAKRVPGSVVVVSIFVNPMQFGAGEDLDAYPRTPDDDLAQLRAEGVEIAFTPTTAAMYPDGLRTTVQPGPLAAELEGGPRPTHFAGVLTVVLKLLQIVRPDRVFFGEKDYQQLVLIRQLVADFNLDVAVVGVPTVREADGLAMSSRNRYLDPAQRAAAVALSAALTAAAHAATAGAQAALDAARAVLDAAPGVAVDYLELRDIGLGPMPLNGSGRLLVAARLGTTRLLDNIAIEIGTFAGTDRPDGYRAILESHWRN

This assay concerns the target Pantothenate synthetase (Mycobacterium tuberculosis (strain ATCC 25618 / H37Rv)) (UniProt P9WIL5). Briefly: Recombinant Mtb pantothenate synthetase (PanC) inhibitors, coupled enzyme, confirmatory (AID 375).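 Further: 0% = full reaction with vehicle and 100% = no enzyme background.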 The note with it: coupled enzyme assay; at 10 µM, stronger effect = higher value.
As a reminder, the inhibition is the relative decrease from the control value, in per cent. As to `Nc1nnc(-c2cc3ccccc3oc2=O)s1`, the inhibition is 8%. On to `COc1ccc(N2CCN(C(c3cccc(OC)c3OC)c3nnnn3C3CCCC3)CC2)cc1` (centres undefined), for which the inhibition is 0%. In the case of `Cn1nnnc1SCC(=O)NC1CCCCC1` it was 0%; in that of `O=C(NCc1n[nH]c(=S)n1-c1ccc(F)cc1)c1ccco1`, 0%. In the case of `O=S(=O)(NCC(O)COCc1ccco1)c1cccs1` (centres undefined) it was 2%; in that of `NC(CO)C(=O)NNCc1ccc(O)c(O)c1O` (centres undefined), 0%; in that of `COC(=O)c1cccc(S(=O)(=O)N2CCN(c3nc4ccccc4s3)CC2)c1`, 2%. In the case of `CC(=O)N1CCC2(CC1)CC(=O)c1cc(OCC(=O)NCc3ccco3)ccc1O2` it was 3%; in that of `CCOc1ccc(NS(=O)(=O)c2ccc(OCC(=O)N3CCCC3)cc2)cc1`, 0%. Consider `COc1cccc(Cn2c(Oc3ccccc3)nc3c2c(=O)n(C)c(=O)n3C)c1`, for which the inhibition is 0%.

On to `Cn1c2c(c(=O)n(C)c1=O)C(CC(=O)Nc1ccccc1)C(=O)N2` (centres undefined), for which the inhibition is 7%. For the compound `COc1cc2c(cc1OC)C(c1ccccc1O)N(C1CC(=O)N(c3ccccc3)C1=O)CC2` (centres undefined), the inhibition is 0%. Consider `Cc1ccc(NC(=O)CSC2=C(C#N)C(c3ccc4c(c3)OCO4)CC(=O)N2)cc1C` (centres undefined), for which the inhibition is 0%. In the case of `COc1cccc2c1C(=O)c1c(O)c3c(c(O)c1C2=O)C[C@@](O)(C(C)=O)C[C@@H]3O[C@H]1C[C@H](N)[C@H](O)[C@H](C)O1` it was 0%; in that of `COc1ccc(CCNC(=O)c2ccncc2)cc1OC`, 4%. Then `O=C(Nc1nc(-c2ccncc2)cs1)C1COc2ccccc2O1` (centres undefined), with 0%; and `O=C(c1cccs1)N1CCN=C1SCc1ccccc1`, with 4%; and `COc1cccc(C2C(C#N)=C(N)OC3=C2C(=O)CCC3)c1OC(=O)c1ccco1` (centres undefined), with 13%. Consider `CCn1cc(C(=O)Nc2cc3c(cc2NC(C)=O)OCCO3)c(=O)c2ccc(C)nc21`, for which the inhibition was 1%. Then `CCOc1ccc2nc(NC(=O)CSc3nnnn3C3CCCCC3)sc2c1`, with 1%; and `C=CCc1cc(C(=O)N2CCCCC2)ccc1O`, with 0%; and `COc1cc2c(cc1OC)-c1cc(OCc3cccnc3)nc(=O)n1CC2`, with 12%. Turning to `Cc1cc2c(c(=O)o1)C(C13C=CC(CC1)C3)C(C#N)=C(N)O2` (centres undefined), the inhibition was 0%.

As for `CC(C)Cn1cc(C(=O)NCC2CCCO2)c2c3ccccc3n(C)c2c1=O` (centres undefined), the inhibition is 4%.

Regarding `Cc1ccccc1NC(=O)C1Cc2ccccc2C(=O)O1` (centres undefined), the inhibition was 0%. Then `O=C(Cc1cccs1)Nc1nnc(CCc2ccccc2)s1`, with 0%; and `CCc1nnc(NC(=O)c2cccc(C(=O)Nc3nnc(CC)s3)n2)s1`, with 0%. Turning to `COc1cccc(NC(=O)CN2CCN(c3ccccc3F)CC2)c1`, the inhibition was 4%.

Consider `CCn1nccc1C(=O)Nc1cc(Cl)ccc1Cl`, for which the inhibition was 0%. In the case of `CC(C)COC(=O)NCC12C=CC(O1)C1C(=O)N(c3ccc(Cl)cc3)C(=O)C12` (centres undefined) it was 0%. Consider `c1ccc(-n2nnnc2OCCOc2nnnn2-c2ccccc2)cc1`, for which the inhibition was 3%. In the case of `CCOC(=O)c1cnc(SC2CC(=O)N(c3ccc(OC)c(OC)c3)C2=O)nc1N` (centres undefined) it was 0%; in that of `O=C(CSc1nnc(-c2ccco2)c(-c2ccco2)n1)Nc1ccccc1`, 2%; in that of `COc1ccc(CC(=O)Nc2ccc(-c3nnc(-c4ccc(C)cc4)o3)cc2)cc1`, 4%. Regarding `COc1cc(NC(=O)c2nccnc2C(=O)O)cc(OC)c1`, the inhibition is 5%.

In the case of `Fc1cccc2sc(N3CCOCC3)nc12`, the inhibition is 1%. In the case of `CCCCC1C(=O)N(c2ccccc2)N(c2ccccc2)C1=O`, the inhibition is 0%.

Turning to `N#CC1=C(N)SC(N)=C(C#N)C1CCc1ccccc1`, the inhibition is 8%. In the case of `Cc1cc2c(nn1)CCC/C2=N\O` it was 2%.
